# Measurements reported in PubChem BioAssay AID868 (SRMLSC, 2007).
# The whole screen tested about 190,000 compounds, of which about 3,500 (1.8%) were called active. What follows is part of a selection rich in actives, with near analogues and random picks from the rest. Unmarked numbers belong to inactive results.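 How the source made its calls: active means inhibition above a set limit, 3 SD over mean compound inhibition (cut at about 8.4% in these data); inactive means the rest.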
# Experiment: inhibitors of the yeast RAM network, primary screen, dse1pr::URA3 reporter, 5-FOA selection (AID 868);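 further: 0% = DMSO-only wells with no growth and 100% = 10 µM 1-NA-PP1 full growth; inhibition rescues growth on 5-FOA so higher OD means more RAM inhibition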
# Conditions: S. cerevisiae dse1pr::URA3 reporter, 5-FOA growth OD615, 2 d; at 50 µM; hits give high values; analog-sensitive cbk1-as2 kinase mutant strain
row,Structure (SMILES),inhibition
1,O=C(CN1CCN(C/C=C/c2ccccc2)CC1)Nc1ccc(F)cc1F,0.69%
2,CCn1cc(C(=O)N/N=C(/C)c2ccc(F)cc2)c(=O)c2cc(F)c(N3CCCC3)cc21,0.79%
3,CCOC(=O)c1c(NC(=O)c2ccc(Br)o2)sc2c1CCCC2,3.28%
4,COc1ccc(-n2cnnc2SCC(=O)Nc2cccc([N+](=O)[O-])c2)cc1,1.48%
5,S=C(NCc1ccc(Cl)cc1)NC1CCCCC1,10.9% (active)
6,O=C(CCCN1C(=O)/C(=C\c2ccco2)SC1=S)Nc1cccc2ccccc12,4.94%
7,COc1ccc(/C=C(\NC(=O)c2ccc(OCC(C)C)cc2)C(=O)OCc2ccco2)cc1,11.7% (active)
8,O=C(CSc1nc2ccccc2o1)N1c2ccccc2Sc2ccc(Cl)cc21,3.58%
9,Cc1cc(/C=C2/C(=N)N3C(=NC2=O)SN=C3S(C)(=O)=O)c(C)n1-c1ccccc1,4.35%
10,CCCCC(C(=O)OCC(=O)c1ccc(OC)cc1)N1C(=O)c2ccccc2C1=O (configuration not stated),12.2% (active)
11,CC(=O)NC(Cc1ccc(F)c(F)c1)C(=O)NC1CCN(C(=O)c2ccc(C)cc2)CC1 (configuration not stated),0.5%
12,COc1ccc(Cl)cc1NC(=O)NC(C)C(C)(C)C (configuration not stated),12.8% (active)
13,COc1ccc(CCNc2cc(C)nc3c(-c4ccc(Cl)cc4)c(C)nn23)cc1OC,-0.42%
14,O=C(O)CSc1nnc(-c2ccc3c(c2)OCO3)n1-c1ccccc1,3.54%
15,CCN(CC)S(=O)(=O)c1ccc(N(C)CCc2ccc(OC)c(OC)c2)nc1,1.33%
16,O=C(COC(=O)c1cnccn1)Nc1cccc2ccccc12,-0.14%

row,Structure (SMILES),inhibition
1,COc1ccc2c(CC(=O)OCC(=O)Nc3ccccc3[N+](=O)[O-])coc2c1,10% (active)
2,C=CCN(CC=C)C(=O)COC(=O)c1n[nH]c2ccccc12,2.26%
3,Cc1nn(-c2ccccc2)c(C)c1/C=C/C(=O)OC(C)C(N)=O (configuration not stated),1.08%
4,CC(=O)Oc1c(C(=O)c2nnc(C)o2)c(=O)n(Cc2ccccc2)c2ccccc12,1.56%
5,COc1cc(OC)cc(C(=O)Nc2ccc(S(=O)(=O)Nc3cc(C)on3)cc2)c1,3.99%
6,COc1cccc(NC(=O)CC2C(=O)NCCN2C(=S)Nc2ccc(F)cc2)c1 (configuration not stated),4.21%
7,CCOC(=O)Cc1cc(=O)[nH]c(=O)[nH]1,-0.76%
8,COc1ccc(Sc2nc(-c3ccccc3)ncc2OC)cc1,4.55%
9,COc1ccc(C2OCC3(CO2)SC(=O)NC3=O)cc1OC (configuration not stated),0.64%
10,Cc1cc2c(c(=O)n1Cc1ccco1)C(c1ccccc1)C(C#N)=C(N)O2 (configuration not stated),2.82%
11,CCOC(=O)C1(CC2CCCCO2)CCN(Cc2nc(-c3cccs3)oc2C)CC1 (configuration not stated),0.26%
12,CN1CCNC(=O)C1CC(=O)N1CC=C(c2ccc(F)cc2)CC1 (configuration not stated),-0.5%
13,CCC(CC)C(=O)Nc1ccc(S(=O)(=O)Nc2nccs2)cc1,1.58%
14,CCC(=O)Nc1sc(C(=O)Nc2ccccc2)c(C)c1C(=O)OC,-0.53%
15,CCC(C)(C)NC(=O)/C=C/c1cc(OC)c(OC)c(S(=O)(=O)N2CCc3ccccc32)c1,9.06% (active)
16,CCOc1ccc(Cn2c(SCCCCC#N)nc3c2c(=O)n(C)c(=O)n3C)cc1OCC,1.06%
